In PubChem BioAssay AID1159580 (chemical genetic matrix, 2015):
Screen size: about 5,500 compounds; about 2,000 (36%) were called active. Roughly 18% stayed inconclusive and do not appear here. Cut-off read from the data, not from the text of the source: active = normalized growth mostly below about 0.91 (no sharp cut-off); inconclusive = no clear call, values can overlap the other calls; inactive = mostly above about 0.92. The list shows a part of the results.

Experiment: chemical genetic growth profiling, strain panel (AID 1159580);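 note: tested at 20 µM; growth read once vehicle control cultures reached saturation at 30 °C; 1 = growth at the plate median or of vehicle wells; lower values mean less growth of the strain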
Settings: growth OD

Measured: normalized growth

CCCc1nc2c(C)cc(-c3nc4ccccc4n3C)cc2n1Cc1ccc(-c2ccccc2C(=O)O)cc1
active: S. cerevisiae deletion strains, locus YKL085W, strain MDH1 (second series), stronger effect = lower value 1.08 [resistant] | S. cerevisiae deletion strains, locus YKL085W, strain MDH1, stronger effect = lower value 1.08 [resistant]
inactive: S. cerevisiae deletion strains, locus YJR043C, strain POL32, stronger effect = lower value 0.991 | S. cerevisiae deletion strains, locus YJR066W, strain TOR1, stronger effect = lower value 0.952 | S. cerevisiae deletion strains, locus YKL068W, stronger effect = lower value 1.01 | S. cerevisiae deletion strains, locus YKL160W, strain elf1, stronger effect = lower value 1.03 | S. cerevisiae deletion strains, locus YKL190W, strain CNB1, stronger effect = lower value 1 | S. cerevisiae deletion strains, locus YKR001C, strain vps1, stronger effect = lower value 1.02 | S. cerevisiae deletion strains, locus YKR026C, strain gcn3, stronger effect = lower value 1.02 | S. cerevisiae deletion strains, locus YKR091W, strain srl3, stronger effect = lower value 1.01 | S. cerevisiae deletion strains, locus YLL001W, strain dnm1, stronger effect = lower value 1.01 | S. cerevisiae deletion strains, locus YLL026W, stronger effect = lower value 1 | S. cerevisiae deletion strains, locus YLL041C, strain sdh2, stronger effect = lower value 1.01 | S. cerevisiae deletion strains, locus YLR027C, strain aat2, stronger effect = lower value 1 | S. cerevisiae deletion strains, locus YLR039C, strain RIC1, stronger effect = lower value 0.975 | S. cerevisiae deletion strains, locus YLR058C, strain SHM2, stronger effect = lower value 1 | S. cerevisiae deletion strains, locus YLR102C, strain apc9, stronger effect = lower value 1 | S. cerevisiae deletion strains, locus YLR113W, strain HOG1, stronger effect = lower value 1 | S. cerevisiae deletion strains, locus YLR221C, strain rsa3, stronger effect = lower value 0.994 | S. cerevisiae deletion strains, locus YLR258W, strain gsy2, stronger effect = lower value 1.01 | S. cerevisiae deletion strains, locus YLR262C, strain YPT6 (second series), stronger effect = lower value 0.975 | S. cerevisiae deletion strains, locus YLR262C, strain YPT6, stronger effect = lower value 0.998 | S. cerevisiae deletion strains, locus YLR268W, strain sec22, stronger effect = lower value 1 | S. cerevisiae deletion strains, locus YLR320W, strain mms22, stronger effect = lower value 0.983 | S. cerevisiae deletion strains, locus YLR330W, strain CHS5, stronger effect = lower value 1 | S. cerevisiae deletion strains, locus YLR342W, strain FKS1 (second series), stronger effect = lower value 1 | S. cerevisiae deletion strains, locus YLR342W, strain FKS1, stronger effect = lower value 1 | S. cerevisiae deletion strains, locus YLR357W, strain rsc2, stronger effect = lower value 1.03 | S. cerevisiae deletion strains, locus YLR370C, strain arc18, stronger effect = lower value 1.01 | S. cerevisiae deletion strains, locus YLR371W, strain rom2, stronger effect = lower value 1 | S. cerevisiae deletion strains, locus YLR384C, strain iki3, stronger effect = lower value 1.03 | S. cerevisiae deletion strains, locus YLR418C, strain cdc73, stronger effect = lower value 1 | S. cerevisiae deletion strains, locus YML016C, strain PPZ1, stronger effect = lower value 0.997 | S. cerevisiae deletion strains, locus YML032C, strain rad52, stronger effect = lower value 1 | S. cerevisiae deletion strains, locus YML120C, strain ndi1, stronger effect = lower value 1 | S. cerevisiae deletion strains, locus YML124C, strain tub3, stronger effect = lower value 0.998 | S. cerevisiae deletion strains, locus YMR058W, strain fet3, stronger effect = lower value 1.01 | S. cerevisiae deletion strains, locus YMR078C, strain ctf18, stronger effect = lower value 1.02 | S. cerevisiae deletion strains, locus YMR125W, strain sto1, stronger effect = lower value 0.99 | S. cerevisiae deletion strains, locus YMR129W, stronger effect = lower value 1.01 | S. cerevisiae deletion strains, locus YMR205C, strain PFK2, stronger effect = lower value 1 | S. cerevisiae deletion strains, locus YMR223W, strain ubp8, stronger effect = lower value 1.03 | S. cerevisiae deletion strains, locus YMR231W, strain pep5, stronger effect = lower value 1.02 | S. cerevisiae deletion strains, locus YMR263W, strain SAP30, stronger effect = lower value 0.994 | S. cerevisiae deletion strains, locus YMR307W, strain GAS1, stronger effect = lower value 0.995 | S. cerevisiae deletion strains, locus YNL067W, strain RPL9B, stronger effect = lower value 0.992 | S. cerevisiae deletion strains, locus YNL071W, strain lat1, stronger effect = lower value 1.01 | S. cerevisiae deletion strains, locus YNL128W, strain TEP1, stronger effect = lower value 1.01 | S. cerevisiae deletion strains, locus YNL183C, strain NPR1, stronger effect = lower value 0.969 | S. cerevisiae deletion strains, locus YNL209W, strain ssb2, stronger effect = lower value 1 | S. cerevisiae deletion strains, locus YNL233W, strain BNI4, stronger effect = lower value 0.985 | S. cerevisiae deletion strains, locus YNL248C, strain rpa49, stronger effect = lower value 1.02 | S. cerevisiae deletion strains, locus YNL250W, strain rad50, stronger effect = lower value 1.03 | S. cerevisiae deletion strains, locus YNL271C, strain bni1, stronger effect = lower value 1.02 | S. cerevisiae deletion strains, locus YNL298W, strain CLA4, stronger effect = lower value 1.02 | S. cerevisiae deletion strains, locus YNL307C, strain MCK1, stronger effect = lower value 1.01 | S. cerevisiae deletion strains, locus YNL322C, strain KRE1 (second series), stronger effect = lower value 0.976 | S. cerevisiae deletion strains, locus YNR049C, strain mso1, stronger effect = lower value 1.02 | S. cerevisiae deletion strains, locus YNR052C, strain pop2, stronger effect = lower value 1.01 | S. cerevisiae deletion strains, locus YOL006C, strain TOP1, stronger effect = lower value 0.995 | S. cerevisiae deletion strains, locus YOL012C, strain htz1 0.863 | S. cerevisiae deletion strains, locus YOL147C, strain pex11, stronger effect = lower value 1.01 | S. cerevisiae deletion strains, locus YOR001W, strain rrp6, stronger effect = lower value 0.99 | S. cerevisiae deletion strains, locus YOR061W, strain CKA2, stronger effect = lower value 0.996 | S. cerevisiae deletion strains, locus YOR069W, strain VPS5, stronger effect = lower value 1.01 | S. cerevisiae deletion strains, locus YOR070C, strain gyp1, stronger effect = lower value 1.01 | S. cerevisiae deletion strains, locus YOR080W, strain dia2, stronger effect = lower value 1.01 | S. cerevisiae deletion strains, locus YOR083W, strain WHI5, stronger effect = lower value 1.01 | S. cerevisiae deletion strains, locus YOR106W, strain vam3, stronger effect = lower value 1.03 | S. cerevisiae deletion strains, locus YOR136W, strain idh2, stronger effect = lower value 1.01 | S. cerevisiae deletion strains, locus YOR144C, strain elg1, stronger effect = lower value 1.01 | S. cerevisiae deletion strains, locus YOR184W, strain ser1, stronger effect = lower value 0.999 | S. cerevisiae deletion strains, locus YOR231W, strain MKK1, stronger effect = lower value 0.998 | S. cerevisiae deletion strains, locus YOR265W, strain rbl2, stronger effect = lower value 1.01 | S. cerevisiae deletion strains, locus YOR270C, strain vph1, stronger effect = lower value 0.954 | S. cerevisiae deletion strains, locus YOR290C, strain snf2, stronger effect = lower value 1.01 | S. cerevisiae deletion strains, locus YOR316C, strain cot1, stronger effect = lower value 0.999 | S. cerevisiae deletion strains, locus YPL051W, strain arl3, stronger effect = lower value 1.01 | S. cerevisiae deletion strains, locus YPL055C, strain LGE1, stronger effect = lower value 0.974 | S. cerevisiae deletion strains, locus YPL078C, strain atp4, stronger effect = lower value 1.01 | S. cerevisiae deletion strains, locus YPL106C, strain sse1, stronger effect = lower value 0.996 | S. cerevisiae deletion strains, locus YPL240C, strain hsp82, stronger effect = lower value 1.01 | S. cerevisiae deletion strains, locus YPL256C, strain CLN2, stronger effect = lower value 0.969 | S. cerevisiae deletion strains, locus YPR119W, strain clb2, stronger effect = lower value 1 | S. cerevisiae deletion strains, locus YPR141C, strain kar3, stronger effect = lower value 1.01 | S. cerevisiae deletion strains, locus YPR163C, strain tif3, stronger effect = lower value 0.997 | S. cerevisiae deletion strains, locus YPR167C, strain met16, stronger effect = lower value 1.01 | S. cerevisiae deletion strains, strain wtn01, stronger effect = lower value 1.05 | S. cerevisiae strains, strain wild type, stronger effect = lower value 1
